{"source": "PubChem BioAssay AID2732", "about": "(Emory University Molecular Libraries Screening Center, 2010)", "note": "About 8,200 (3.7%) of roughly 220,000 compounds were called active. The sample as a whole holds a higher share of actives than the screen did. Unmarked numbers belong to inactive results.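 The calls were made as follows: active = compounds that reduced the stress-induced luciferase reporter signal by more than about 70% of percent inhibition (limit read from the data); inactive = the rest.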"}
{"assay": "blockers of ER-stress CHOP reporter expression – cell-based, unfolded protein response, luciferase reporter, primary screen (AID 2732);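 also: 0% = tunicamycin plus vehicle and 100% = wells without tunicamycin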", "conditions": "CHO-K1 CHOP-promoter luciferase, tunicamycin-induced, 15-18 h; at 10 µM; active compounds read high"}
{"molecule": "CNc1ncnc2c1ncn2[C@@H]1O[C@H](CO)[C@H](O)C1O", "note": "(stereo partly specified)", "inhibition": "10.8%"}
{"molecule": "COc1cc(/C=N/O)ccc1OCc1ccc([N+](=O)[O-])cc1", "inhibition": "2.17%"}
{"molecule": "O=C(NNS(=O)(=O)c1ccccc1C(F)(F)F)c1cc2ncc(C(F)(F)F)cc2s1", "inhibition": "-0.25%"}
{"molecule": "CCOc1ccc(Cn2c(SCCCCC#N)nc3c2c(=O)n(C)c(=O)n3C)cc1OCC", "inhibition": "17.3%"}
{"molecule": "O=C(N/N=C/c1c(Cl)[nH]c2ccccc12)c1sc2ccccc2c1Cl", "inhibition": "44.3%"}
{"molecule": "Cc1cc2nnc(SCC(=O)N3CCN(c4ccccc4)CC3)n2c(N)n1", "inhibition": "23.7%"}
{"molecule": "COc1ccccc1NC(=O)c1cc(Cl)nc2ccccc12", "inhibition": "11.8%"}
{"molecule": "CC(Nc1nc(N2CCOCC2)nc2ccccc12)c1ccccc1", "note": "(stereo unspecified)", "inhibition": "16.9%"}
{"molecule": "Fc1ccc(/C=N/Nc2nc(-c3cccnc3)nc3ccccc23)cc1", "inhibition": "1.02%"}
{"molecule": "Cc1ccc(S(=O)(=O)N(C)C)cc1NC(=O)c1n[nH]c(=O)c2ccccc12", "inhibition": "2.56%"}
{"molecule": "CC/C(=N\\NC(=S)NC(C)C)c1ccc(OC(F)F)cc1", "inhibition": "11.9%"}
{"molecule": "Cc1ccc(O)c(CNc2nc3ccccc3n2C)c1", "inhibition": "11.9%"}
{"molecule": "O=C(COc1ccc(Cl)cc1)N1CCN(c2cccc(C(F)(F)F)c2)CC1", "inhibition": "86.3% (active)"}
{"molecule": "Cn1c(=N)n(CC(O)c2ccccc2)c2ccccc21", "note": "(stereo unspecified)", "inhibition": "14.2%"}
{"molecule": "C=CCSC(CC)(CC)C(N)=O", "inhibition": "4.32%"}
{"molecule": "FC(F)(F)c1cccc(NC(=S)Nc2cccc(Cl)c2)c1", "inhibition": "87.2% (active)"}
{"molecule": "NS(=O)(=O)c1cccnc1Nc1cccc(Cl)c1", "inhibition": "5.4%"}
{"molecule": "CCCc1nc(-c2ccccc2O)n(-c2ccccc2)n1", "inhibition": "40.5%"}
{"molecule": "O=C(Cc1cccc2ccccc12)NCCC1=CCCCC1", "inhibition": "40.1%"}
{"molecule": "Cc1cc(-c2n[nH]c(=S)n2/N=C/c2ccco2)n[nH]1", "inhibition": "-10.9%"}
{"molecule": "COc1cc(C2CC(=O)c3cnc(NC(C)=O)nc3C2)cc(OC)c1OC", "note": "(stereo unspecified)", "inhibition": "30.2%"}
{"molecule": "CCCCCCn1c(CN2CCCC(C)C2)nc2c1c(=O)n(C)c(=O)n2C", "note": "(stereo unspecified)", "inhibition": "97.9% (active)"}
{"molecule": "O=C(c1ccc(F)cc1)C1CCN(Cc2cn[nH]c2-c2ccccc2)CC1", "inhibition": "15.6%"}
{"molecule": "c1ccc(Nc2nc(-c3ccncc3)cs2)nc1", "inhibition": "56.5%"}
{"molecule": "CCN(CC)S(=O)(=O)c1ccc2nc(CSc3nnnn3-c3ccc(O)cc3)[nH]c2c1", "inhibition": "29.3%"}
{"molecule": "S=c1[nH]nc(-c2ccco2)n1/N=C/c1ccccc1", "inhibition": "13.8%"}
{"molecule": "CCCc1nc(-c2cc3cc(C)ccc3[nH]c2=O)no1", "inhibition": "14.6%"}
{"molecule": "O=C1N/C(=C/c2cccn2-c2ccccc2)C(=O)N1c1cccc(Cl)c1", "inhibition": "86.8% (active)"}
{"molecule": "C=C(C)COc1ccc(-c2nc(N)ncc2-c2ccccc2OC)c(O)c1", "inhibition": "7.39%"}
{"molecule": "O=C(/C=C/c1ccc(F)cc1)Nc1cccc(S(=O)(=O)Nc2cccc(C(F)(F)F)c2)c1", "inhibition": "103% (active)"}
{"molecule": "C/C(=N\\NC(=S)NC(C)C)c1ccc(C(C)(C)C)cc1", "inhibition": "72.1% (active)"}
{"molecule": "Cc1cc(C)nc(S/C=C/C(=O)c2ccccc2)n1", "inhibition": "24.8%"}
{"molecule": "Cc1nc(C)c2c(c1C(F)(F)F)-c1ccccc1C2(F)F", "inhibition": "84.7% (active)"}
{"molecule": "CCCCOc1ccc(-c2ncc(C(=O)OCC)c(N)n2)cc1", "inhibition": "87.4% (active)"}
{"molecule": "Nc1nc(NCC2CCCO2)nc(Nc2ccccc2F)c1[N+](=O)[O-]", "note": "(stereo unspecified)", "inhibition": "12.4%"}
{"molecule": "CCn1nccc1C(=O)Nc1ccc(Cl)c(Cl)c1", "inhibition": "0.72%"}
{"molecule": "CCNC(=O)CCc1nc(-c2ccc(C)cc2)no1", "inhibition": "11.2%"}
{"molecule": "CCC(C(=O)OCC(=O)Nc1ccc(C(=O)Nc2ccc(OC)cc2)cc1)c1ccccc1", "note": "(stereo unspecified)", "inhibition": "89.3% (active)"}
{"molecule": "COc1ccc(Cl)cc1S(=O)(=O)N1CCC(O)(c2ccc(Cl)cc2)CC1", "inhibition": "19.7%"}
{"molecule": "O=C(NCc1cc(C(F)(F)F)cc(C(F)(F)F)c1)C1CC(c2cccc(F)c2)=NO1", "note": "(stereo unspecified)", "inhibition": "20.1%"}
{"molecule": "COc1cccc(CN(C)CC(=O)Nc2sc3c(c2C#N)CCC3)c1", "inhibition": "3.74%"}
{"molecule": "CN(C)CCCN(Cc1cc2cc3c(cc2[nH]c1=O)OCCO3)C(=O)NC1CCCCC1", "inhibition": "5.43%"}
{"molecule": "CCOC(=O)c1c(NC(=O)CNC2CCCc3ccccc32)sc(C(N)=O)c1C", "note": "(stereo unspecified)", "inhibition": "95.9% (active)"}
{"molecule": "COc1cccc(NS(=O)(=O)c2ccc3[nH]cc(C(=O)NCCCOC(C)C)c(=O)c3c2)c1", "inhibition": "-0.02%"}
{"molecule": "NNC(=O)c1oc2nc(-c3ccccc3)cc(-c3ccco3)c2c1N", "inhibition": "-41.2%"}
{"molecule": "Cc1ccc(CC(=O)Nc2ccc(OC(F)F)c(Cl)c2)cc1C", "inhibition": "62%"}
{"molecule": "C=CCSc1nc(N)cc(=O)[nH]1", "inhibition": "14.8%"}
{"molecule": "O=C(Nc1ccccc1N1CCN(C(=O)c2ccccc2)CC1)c1ccc2c(c1)OCO2", "inhibition": "40%"}
{"molecule": "CC1=NN(C(=O)c2ccc(Br)cc2)C(O)(c2ccccc2)C1", "note": "(stereo unspecified)", "inhibition": "16.6%"}
{"molecule": "FC(F)(F)c1nc2ccccc2nc1N/N=C/c1ccc(Cl)cc1", "inhibition": "70.3% (active)"}
{"molecule": "O=C(COc1ccc(/C=N/NC(=O)c2ccc(O)cc2)cc1)Nc1ccc([N+](=O)[O-])cc1", "inhibition": "0.44%"}
{"molecule": "CCOC(=O)C1=C(C)NC(C)=C(C(=O)OCC)C1c1ccccn1", "inhibition": "-2.49%"}
{"molecule": "O=C(NN1C(=O)C2CCCCC2C1=O)c1ccco1", "note": "(stereo unspecified)", "inhibition": "6.45%"}
{"molecule": "CCS(=O)(=O)c1cc([N+](=O)[O-])c(Sc2ccccc2N)s1", "inhibition": "-0.04%"}
{"molecule": "Cc1ccsc1C(=O)OCC(=O)c1cc(C)n(CC2CCCO2)c1C", "note": "(stereo unspecified)", "inhibition": "77.8% (active)"}
{"molecule": "Cc1nc(Cl)c2oc3ccccc3c2n1", "inhibition": "-37.5%"}
{"molecule": "CN(c1ccccn1)c1ncnc2[nH]ncc12", "inhibition": "16.3%"}
{"molecule": "O=c1ccnc(Nc2ccc(Cl)cc2)[nH]1", "inhibition": "-1.5%"}
{"molecule": "CCOc1cc(C)c(Cl)cc1S(=O)(=O)n1nnc2ccccc21", "inhibition": "73.7% (active)"}
{"molecule": "CCc1nnc(NC(=O)c2cccc(S(=O)(=O)N(C)c3ccc(OC)cc3)c2)s1", "inhibition": "28.5%"}
{"molecule": "CC(C)n1c(=S)[nH]c2cc(C(F)(F)F)ccc21", "inhibition": "22.9%"}
{"molecule": "CCCCCCCCn1c2c(c(=N)c3c1CCC3)CCCC2", "inhibition": "75.5% (active)"}
{"molecule": "Cc1ccc(-n2nc3cc(Cl)c(NC(=O)c4ccco4)cc3n2)cc1", "inhibition": "-26.1%"}
{"molecule": "Cc1nnc(SC(C(=O)c2ccccc2)c2ccccc2)[nH]c1=O", "note": "(stereo unspecified)", "inhibition": "-8.07%"}
{"molecule": "O=C(NNS(=O)(=O)c1ccccc1)c1cnn(-c2ccc(Cl)cc2)c1C(F)(F)F", "inhibition": "-3.7%"}
{"molecule": "Cc1ccc(NC(=O)c2sc3nc(N)c(C#N)cc3c2N)cc1", "inhibition": "-25.7%"}
{"molecule": "CCOC(=O)NNC(=O)c1ccc(Cl)cc1", "inhibition": "-19.9%"}
{"molecule": "CCOC(=O)c1c(NC(=O)CSc2nnc(CNc3ccc(C)cc3C)o2)sc(C)c1C", "inhibition": "80.7% (active)"}
{"molecule": "COc1ccccc1-n1c(SCC(=O)O)nc2sc3c(c2c1=O)CCC3", "inhibition": "8.81%"}
{"molecule": "CCC(C(=O)OCC(=O)Nc1c(Cl)cc(Cl)cc1Cl)c1ccccc1", "note": "(stereo unspecified)", "inhibition": "48.2%"}
{"molecule": "O=c1oc2ccccc2cc1-c1csc(Nc2ccc(O)cc2)n1", "inhibition": "-72.5%"}
{"molecule": "C=CCNc1scc(-c2ccccc2)[n+]1CC=C", "inhibition": "-28.4%"}
{"molecule": "Cc1ccccc1NC(=O)C(C)c1ccc(-c2ccccc2)c(F)c1", "note": "(stereo unspecified)", "inhibition": "70.4% (active)"}
{"molecule": "COc1ccc(C(=O)Nc2ncc3c(n2)-c2ccccc2CC3)cc1", "inhibition": "-1.8%"}
{"molecule": "Cc1nnc(N/N=C/c2cccs2)[nH]c1=O", "inhibition": "10.9%"}
{"molecule": "CCN(CC)S(=O)(=O)c1cc([N+](=O)[O-])ccc1N=Nc1c(O)n(C)c2ccccc12", "inhibition": "39.2%"}
{"molecule": "C=CCNC(=O)c1ccc(C)c(Br)c1", "inhibition": "24.2%"}
{"molecule": "CCCCCCNS(=O)(=O)c1ccccc1Br", "inhibition": "16.4%"}
{"molecule": "CNc1nc(Nc2ccc(C)c(Cl)c2)nc(N)c1[N+](=O)[O-]", "inhibition": "81.6% (active)"}
{"molecule": "COc1ccc(Cl)cc1CSc1ncn[nH]1", "inhibition": "-7.32%"}
{"molecule": "O=S(=O)(NCCSc1ccccn1)c1ccc(Cl)cc1", "inhibition": "15.3%"}
{"molecule": "Oc1ccc(-c2nnc(Nc3ccccc3)c3ccccc23)cc1", "inhibition": "34.9%"}
{"molecule": "Cc1ccc(NC(=O)C/C(N)=N/O)cc1Cl", "inhibition": "1.88%"}
{"molecule": "COc1ccc(OC)c(/C=N/NC(=O)CSc2nnc(C)n2-c2ccccc2)c1", "inhibition": "-5.53%"}
{"molecule": "COc1ccc(NC(=O)COC(=O)CNC(=O)C2CCCCC2)cc1", "inhibition": "9.71%"}
{"molecule": "CCNS(=O)(=O)c1ccc(NC(=O)Nc2cccc(C(F)(F)F)c2)cc1", "inhibition": "87.4% (active)"}
{"molecule": "CN(C)/C=C(/C(=O)c1ccc(Cl)c(Cl)c1)c1nnnn1-c1ccccc1", "inhibition": "-4.76%"}
{"molecule": "Cc1nc(-c2ccc(Cl)cc2)sc1C1(C)CC(c2ccccc2F)=NO1", "note": "(stereo unspecified)", "inhibition": "-3.45%"}
{"molecule": "CCCCCCCCCCCCC(NC(C)=O)(C(=O)OCC)C(=O)OCC", "inhibition": "28.6%"}
{"molecule": "O=S(=O)(c1ccccc1)N1CN(Cc2ccc(F)cc2)c2nc3ccccc3nc21", "inhibition": "3.85%"}
{"molecule": "O=C(Nc1ccccc1)O/N=C1/CCCc2occc21", "inhibition": "-8.45%"}
{"molecule": "OC(c1ccccc1)C(CN1CCOCC1)c1ccccc1", "note": "(stereo unspecified)", "inhibition": "9.34%"}
{"molecule": "CC(CO)(CO)NC(=O)c1ccc(=O)[nH]n1", "inhibition": "0.5%"}
{"molecule": "CC(C)C[C@H](CO)Nc1nc(N(C)c2cccc(Cl)c2)c2ncn(C(C)C)c2n1", "inhibition": "21.8%"}
{"molecule": "Cn1nc(C(C)(C)C)c(NC(=O)c2sccc2Cl)c1C(C)(C)C", "inhibition": "3.22%"}
{"molecule": "O=c1[nH][nH]c(=O)c2cc(N3CCCC3)ccc12", "inhibition": "2.26%"}
